Our source for the Potency and outcome values is PubChem BioAssay (Tox21).

A short description of assay [1]: qHTS assay to test for compound auto fluorescence at 535 nm (green) in HEK293 cells (AID 720680). A general note: In qHTS, concentration-response curves come from the screen itself.
Assay [2] can be described thus: qHTS assay to test for compound auto fluorescence at 460 nm (blue) in HEK293 cell free culture (AID 720681). The procedure, abridged:
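Test compounds were pinned into cell-free culture medium (DMEM with 10% FBS) and fluorescence was read directly at Ex/Em 405/460 nm. Signals were expressed as fluorescence equivalents of triamterene, with DMSO vehicle as control.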

Assay [3] is described as follows: qHTS assay to test for compound auto fluorescence at 535 nm (green) in HEK293 cell free culture (AID 720682). The procedure, abridged: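 Green-label autofluorescence (485 nm excitation, 535 nm emission) measured on compound added to cell-free culture medium (DMEM, 10% FBS). Output is expressed relative to fluorescein.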
The nature of assay [4]: qHTS assay to test for compound auto fluorescence at 590 nm (red) in HEK293 cell free culture (AID 720683). The procedure, abridged: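 Tox21 10K library compounds were pinned into cell-free DMEM with 10% FBS and fluorescence was read at excitation 540 nm. Activity is expressed as Rose Bengal sodium equivalency.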
A short description of assay [5]: qHTS assay to test for compound auto fluorescence at 590 nm (red) in HepG2 cell free culture (AID 720684). The procedure, abridged: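 Red fluorescence (540 nm excitation, 590 nm emission) was measured after compound transfer into cell-free MEM supplemented with 10% FBS. Values are equivalencies against Rose Bengal sodium.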
A short description of assay [6]: qHTS assay to test for compound auto fluorescence at 460 nm (blue) in HepG2 cell free culture (AID 720685). The procedure, abridged: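 Compound (23 nL) or DMSO pinned into cell-free MEM with 10% FBS; blue fluorescence read at 405/460 nm excitation/emission, expressed as auto-fluorescence equivalency to triamterene.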
Assay [7] in a line: qHTS assay to test for compound auto fluorescence at 535 nm (green) in HepG2 cell free culture (AID 720686).
The nature of assay [8]: qHTS assay to test for compound auto fluorescence at 460 nm (blue) in HepG2 cells (AID 720687). The procedure, abridged:
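Cells (2,000/well in MEM with 10% FBS) attached overnight at 37 C, then were exposed to compound or DMSO for 1 hr at 37 C, 5% CO2. Fluorescence read at Ex/Em 405/460 nm, expressed as triamterene-equivalent signal.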

A short description of assay [9]: qHTS assay to identify small molecule antagonists of the glucocorticoid receptor (GR) signaling pathway - cell viability counter screen (AID 720693). Also: nearly all actives have a fitted effect of over 55% in size.
The nature of assay [10]: qHTS assay for identifying genotoxic compounds that show differential cytotoxicity against isogenic chicken DT40 cell lines with known DNA damage response pathways - wild type cell line (AID 743012). Also: nearly all actives have a fitted effect of over 60% in size. Also: potency is read from the fitted curve at half-maximal effect. The procedure, abridged:
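Parental DNA repair-proficient DT40 cells, 300 per well, were pre-incubated ~0.5 h at 37 C/5% CO2, pin-dosed with compounds in DMSO, then incubated 40 h. Viability was read as CellTiter-Glo luminescence after 30 min at room temperature.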

Assay [11] is described as follows: qHTS assay for identifying genotoxic compounds that show differential cytotoxicity against isogenic chicken DT40 cell lines with known DNA damage response pathways - Rev3 mutant cell line (AID 743014). Also: nearly all actives have a fitted effect of over 55% in size. Also: potency is read from the fitted curve at half-maximal effect.
A short description of assay [12]: qHTS assay for identifying genotoxic compounds that show differential cytotoxicity against isogenic chicken DT40 cell lines with known DNA damage response pathways - Rad54/Ku70 mutant cell line (AID 743015). Also: nearly all actives have a fitted effect of over 60% in size. Also: potency is read from the fitted curve at half-maximal effect.
Assay [13] in a line: qHTS assay to identify small molecule antagonists of the androgen receptor (AR) signaling pathway - cell viability counter screen (AID 743033; also: nearly all actives have a fitted effect of over 45% in size).
Assay [14] is described as follows: qHTS assay to identify small molecule antagonists of the androgen receptor (AR) signaling pathway using the MDA cell line - cell viability counter screen (AID 743041; also: nearly all actives have a fitted effect of over 45% in size). The procedure, abridged:
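MDA-kb2 AR-luc human breast carcinoma cells (MMTV-luciferase, AR/GR responsive) were treated with compounds plus R1881 agonist for 16 h at 37 °C. Viability was read as CellTiter-Fluor fluorescence in the same wells as the reporter assay.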

The target of assay [15] is Androgen receptor (Homo sapiens) (UniProt P10275). Nature of the assay: qHTS assay to identify small molecule antagonists of the androgen receptor (AR) signaling pathway (AID 743035; active = well fitted inhibition curve with a large enough effect in the signal ratio in the repeat runs, not every such curve was filed as active; the % refers to the signal ratio). The procedure, abridged:
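HEK293 cells stably carrying a UAS-driven beta-lactamase reporter (AR-UAS-bla GripTite) were plated for 4 h at 37C, then given compound and the agonist R1881 and incubated 16 h. Reporter activity was read by LiveBLAzer B/G FRET fluorescence after 2 h at room temperature.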

Assay [16] shares this target. Nature of the assay: qHTS assay to identify small molecule agonists of the androgen receptor (AR) signaling pathway (AID 743036; active = well fitted activation curve with a large enough effect in the signal ratio in the repeat runs, with a control signal flat, not every such curve was filed as active; the % refers to the signal ratio). The procedure, abridged: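 AR-UAS-bla HEK293 cells, plated 4 h before dosing, were treated with compound for 16 h at 37C. beta-Lactamase reporter read after 2 h with LiveBLAzer B/G FRET substrate at room temperature.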
Assay [17] shares this target. Nature of the assay: qHTS assay to identify small molecule agonists of the androgen receptor (AR) signaling pathway using the MDA cell line (AID 743040; also: nearly all actives have a fitted effect of over 20% in size). The procedure, abridged:
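MDA-kb2 breast carcinoma cells stably carrying an MMTV-driven luciferase reporter (AR- and GR-responsive) were seeded and held 5 h at 37C, 0% CO2, then exposed to compounds in DMSO for 16 h. Luminescence was read 30 min after ONE-Glo addition.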

For assay [18] the target is unchanged. Nature of the assay: qHTS assay to identify small molecule antagonists of the androgen receptor (AR) signaling pathway using the MDA cell line (AID 743042; also: nearly all actives have a fitted effect of over 55% in size). The procedure, abridged:
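MDA-kb2 cells (human breast carcinoma, stably carrying an MMTV-luciferase reporter responsive to AR and GR) were plated at 3,000 cells/well and preincubated 5 hr at 37C, then given compound plus R1881 agonist for 16 h. ONE-Glo luminescence was read.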

In assay [19] the target is Glucocorticoid receptor (Homo sapiens) (UniProt P04150). Nature of the assay: qHTS assay to identify small molecule agonists of the glucocorticoid receptor (GR) signaling pathway (AID 720691; active = well fitted activation curve with a large enough effect in the signal ratio in the repeat runs, not every such curve was filed as active; the % refers to the signal ratio). The procedure, abridged: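 GR-bla HeLa cells (beta-lactamase reporter under glucocorticoid response element) were plated 4 h at 37 C/5% CO2, given compounds in DMSO, and incubated 18 h at 37 C. LiveBLAzer B/G FRET substrate was added for 2 h at room temperature, then fluorescence intensity read.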
Sequence of Glucocorticoid receptor (Homo sapiens) (P04150 whole entry, looked up): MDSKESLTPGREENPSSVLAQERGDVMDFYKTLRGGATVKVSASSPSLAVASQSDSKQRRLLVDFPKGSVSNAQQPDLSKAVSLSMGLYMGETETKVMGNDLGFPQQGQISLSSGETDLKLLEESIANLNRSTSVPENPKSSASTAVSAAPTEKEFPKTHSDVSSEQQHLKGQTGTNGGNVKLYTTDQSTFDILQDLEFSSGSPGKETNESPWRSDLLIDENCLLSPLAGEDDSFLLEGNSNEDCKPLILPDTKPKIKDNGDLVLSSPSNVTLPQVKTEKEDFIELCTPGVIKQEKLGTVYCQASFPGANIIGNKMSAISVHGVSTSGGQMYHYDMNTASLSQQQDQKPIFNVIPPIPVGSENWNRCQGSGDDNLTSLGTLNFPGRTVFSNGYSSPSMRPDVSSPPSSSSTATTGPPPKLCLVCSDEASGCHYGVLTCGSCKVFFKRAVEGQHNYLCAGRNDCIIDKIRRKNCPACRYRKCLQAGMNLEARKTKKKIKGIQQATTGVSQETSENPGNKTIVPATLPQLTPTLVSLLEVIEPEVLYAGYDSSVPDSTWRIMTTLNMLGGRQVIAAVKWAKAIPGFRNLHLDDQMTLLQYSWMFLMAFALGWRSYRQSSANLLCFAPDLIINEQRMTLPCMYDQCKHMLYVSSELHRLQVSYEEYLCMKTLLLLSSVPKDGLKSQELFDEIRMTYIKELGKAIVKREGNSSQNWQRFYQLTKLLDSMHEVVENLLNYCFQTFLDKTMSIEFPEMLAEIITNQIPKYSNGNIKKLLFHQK

Values joined by “and” are separate entries in the source; they are usually repeats but may differ in a detail not shown here. Identical values can stand only once. Results filed as inconclusive are left out. Where a structure was tested more than once in an assay, its records may differ in their call. Active and inactive are the calls of the source. Unless noted, calls follow the shape of the dose curve; as a rule, active = well fitted curve in the direction sought with a large enough effect in the repeat runs; inconclusive = weak or mixed curves; inactive = no such curve, though single readings can be large; an effect the other way counts as inactive or inconclusive.

Sequence of Androgen receptor (Homo sapiens) (P10275 whole entry, looked up): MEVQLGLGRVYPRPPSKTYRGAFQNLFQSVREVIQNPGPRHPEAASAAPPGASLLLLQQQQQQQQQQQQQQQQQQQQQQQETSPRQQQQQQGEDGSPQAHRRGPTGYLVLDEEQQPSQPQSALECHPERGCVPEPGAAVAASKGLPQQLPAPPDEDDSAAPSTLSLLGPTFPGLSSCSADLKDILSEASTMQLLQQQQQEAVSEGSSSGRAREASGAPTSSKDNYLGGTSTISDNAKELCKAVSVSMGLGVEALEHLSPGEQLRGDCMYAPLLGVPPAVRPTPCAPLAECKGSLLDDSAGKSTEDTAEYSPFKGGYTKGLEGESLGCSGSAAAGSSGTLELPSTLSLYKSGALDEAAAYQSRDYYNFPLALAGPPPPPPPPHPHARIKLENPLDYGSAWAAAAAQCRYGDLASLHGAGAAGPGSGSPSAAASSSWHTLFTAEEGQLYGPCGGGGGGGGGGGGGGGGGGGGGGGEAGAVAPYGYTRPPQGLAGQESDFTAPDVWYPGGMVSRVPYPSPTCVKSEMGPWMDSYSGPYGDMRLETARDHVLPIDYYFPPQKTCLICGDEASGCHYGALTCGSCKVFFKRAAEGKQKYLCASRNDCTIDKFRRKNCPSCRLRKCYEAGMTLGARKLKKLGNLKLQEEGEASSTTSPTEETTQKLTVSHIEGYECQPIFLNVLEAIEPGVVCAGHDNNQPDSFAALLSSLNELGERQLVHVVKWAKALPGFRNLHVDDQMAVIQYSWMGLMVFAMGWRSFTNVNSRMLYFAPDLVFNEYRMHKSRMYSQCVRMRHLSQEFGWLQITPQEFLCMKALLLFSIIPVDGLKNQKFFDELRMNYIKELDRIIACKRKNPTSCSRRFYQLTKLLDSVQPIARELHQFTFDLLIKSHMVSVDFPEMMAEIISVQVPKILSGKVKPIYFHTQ

On to `CCCCCC=O`, for which the Potency result in [1], in [2], in [3], in assay [4], in assay [5] and in assay [6] was “inactive” throughout. Also, the Potency entry in assay [7], in [8], in assay [9], in [10], in assay [11] and in assay [12] was “inactive” throughout. The Potency entry in assay [13] and in [14] was “inactive” throughout.

As to `CCc1cccc2c3c([nH]c12)C(CC)(CC(=O)O)OCC3` (stereo not given), the Potency entry in assay [1], in assay [2], in assay [3], in assay [4], in [5] and in [6] was “inactive” in each case. In addition, the Potency entry in assay [7], in assay [8], in assay [9], in [10], in assay [11] and in [13] was “inactive” in each case. Also, the Potency result in [15], in assay [17], in assay [14] and in assay [18] was “inactive” in each case. Moreover, the outcome in assay [16] was inactive.

For the compound `CC(C)[C@@H]1CC[C@@H](C)CC1=O`, the Potency entry in assay [1], in assay [2], in assay [3], in assay [4], in assay [5] and in [6] was “inactive” in each case. Moreover, the Potency entry in [7], in assay [8], in assay [9], in assay [10], in assay [11] and in assay [12] was “inactive” each time. Moreover, the Potency result in [13] and in assay [14] was “inactive” in each case.

`Nc1cc([N+](=O)[O-])ccc1C(=O)O`: the Potency entry in assay [1], in assay [2], in [3], in assay [4], in [5] and in assay [6] was “inactive” each time. The Potency entry in assay [7], in assay [8], in assay [9], in assay [10], in assay [11] and in assay [12] was “inactive” in each case. For the same compound, the Potency entry in [13] and in [14] was “inactive” throughout.

For `C=C[C@H]1CN2CC[C@H]1C[C@H]2[C@H](O)c1ccnc2ccc(OC)cc12`, the Potency result in assay [1], in assay [2], in [3], in [4], in assay [5] and in [6] was “inactive” in each case. Besides, the Potency result in assay [7], in assay [8], in assay [9], in [13] and in [14] was “inactive” in each case. Further, the Potency in assay [10] was 13.3 µM (active) and 8.41 µM (active) and 54.5 µM (active); in assay [11], 23.7 µM (active) and 13.3 µM (active) and 27.3 µM (active); in [12], 26.6 µM (active) and 13.3 µM (active) and 27.3 µM (active).

Consider `CCC(=O)O[C@H]1[C@H](O[C@@H]2[C@@H](C)[C@H](O[C@H]3C[C@@](C)(OC)[C@@H](O)[C@H](C)O3)[C@@H](C)C(=O)O[C@H](CC)[C@@](C)(O)[C@H](O)[C@@H](C)C(=O)[C@H](C)C[C@@]2(C)O)O[C@H](C)C[C@@H]1N(C)C`, for which the Potency entry in [1], in [2], in assay [3], in assay [4], in assay [5] and in assay [6] was “inactive” throughout. For the same compound, the Potency result in assay [7], in assay [8], in assay [19], in assay [9], in assay [13] and in [14] was “inactive” throughout. Besides, the Potency in [10] is 40.5 µM (active); in [11], “inactive and 20.3 µM (active)”.

Consider `CN(C)C`, for which the Potency entry in assay [1], in assay [2], in assay [3], in [4], in assay [5] and in assay [6] was “inactive” each time. In addition, the Potency result in [7], in [8], in assay [9], in assay [10], in [11] and in assay [12] was “inactive” in each case. The Potency result in assay [13] and in [14] was “inactive” each time.

Take `C[N+](C)(C)CCO`: the Potency entry in [1], in [2], in assay [3], in assay [4], in assay [5] and in assay [6] was “inactive” each time. The Potency result in assay [7], in [8], in assay [9], in assay [10], in [11] and in assay [12] was “inactive” in each case. For the same compound, the Potency result in assay [13] and in assay [14] was “inactive” throughout.
